The record followed here is PMC7862700, “An all-to-all approach to the identification of sequence-specific readers for epigenetic DNA modifications on cytosine”.

Assay in all cases: DAPPL (digital affinity profiling via proximity ligation, sequencing); 10 mM Tris-HCl pH 7.5, 50 mM NaCl, 1 mM DTT, 4% glycerol, room temperature, 30 min; GST-TFs on glutathione beads, 16-mer random dsDNA library, 0.1% formaldehyde crosslink after washing; high values mean tight binding
What all share (conditions): protein: recombinant; tags: N-terminal GST; dsDNA, one strand shown

One test deals with T1, FLI1 (Homo sapiens, UniProt Q01543 1-452).
T1 sequence: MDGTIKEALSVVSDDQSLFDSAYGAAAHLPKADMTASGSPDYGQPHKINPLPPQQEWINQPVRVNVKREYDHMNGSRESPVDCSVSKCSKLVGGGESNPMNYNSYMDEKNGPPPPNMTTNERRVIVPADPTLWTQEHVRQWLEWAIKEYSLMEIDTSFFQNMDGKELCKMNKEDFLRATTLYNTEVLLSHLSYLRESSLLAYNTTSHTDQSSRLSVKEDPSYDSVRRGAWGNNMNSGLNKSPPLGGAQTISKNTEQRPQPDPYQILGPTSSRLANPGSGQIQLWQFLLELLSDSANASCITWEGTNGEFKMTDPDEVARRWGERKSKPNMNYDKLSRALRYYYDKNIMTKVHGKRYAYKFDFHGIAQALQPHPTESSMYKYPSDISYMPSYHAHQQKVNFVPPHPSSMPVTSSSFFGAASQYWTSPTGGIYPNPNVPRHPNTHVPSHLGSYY
The method in brief:
(§1)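 Yeast served to express human transcription factors as GST fusions, which were then captured on glutathione beads and labelled with DNA barcodes. Pooled with a tag-only sample, they were incubated with 200 nmole of a 16-mer random double-stranded DNA library for 30 min at room temperature in Tris/NaCl/DTT/glycerol buffer, washed, crosslinked with 0.1% formaldehyde, ligated by proximity, amplified by PCR and sequenced. Dividing each hexamer's read frequency for a factor by its frequency for the tag-only sample gives the binding signal.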

The next test deals with T2, ELK1 (Homo sapiens, UniProt P19419 1-428).
T2 sequence: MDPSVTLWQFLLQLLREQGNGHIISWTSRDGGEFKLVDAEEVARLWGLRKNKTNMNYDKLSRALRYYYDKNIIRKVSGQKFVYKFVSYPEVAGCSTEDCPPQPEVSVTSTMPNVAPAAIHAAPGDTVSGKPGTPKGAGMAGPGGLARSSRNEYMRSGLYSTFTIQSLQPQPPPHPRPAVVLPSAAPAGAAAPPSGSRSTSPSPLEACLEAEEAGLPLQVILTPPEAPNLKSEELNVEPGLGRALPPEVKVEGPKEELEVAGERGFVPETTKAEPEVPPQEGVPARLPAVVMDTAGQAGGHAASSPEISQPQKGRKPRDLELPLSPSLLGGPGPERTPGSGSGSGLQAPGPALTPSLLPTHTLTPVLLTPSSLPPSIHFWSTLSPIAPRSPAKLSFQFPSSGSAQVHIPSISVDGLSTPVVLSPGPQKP
The procedure, abridged:
as §1

A further test has as its target T3, GABPA (Homo sapiens, UniProt Q06546 1-454).
T3 sequence: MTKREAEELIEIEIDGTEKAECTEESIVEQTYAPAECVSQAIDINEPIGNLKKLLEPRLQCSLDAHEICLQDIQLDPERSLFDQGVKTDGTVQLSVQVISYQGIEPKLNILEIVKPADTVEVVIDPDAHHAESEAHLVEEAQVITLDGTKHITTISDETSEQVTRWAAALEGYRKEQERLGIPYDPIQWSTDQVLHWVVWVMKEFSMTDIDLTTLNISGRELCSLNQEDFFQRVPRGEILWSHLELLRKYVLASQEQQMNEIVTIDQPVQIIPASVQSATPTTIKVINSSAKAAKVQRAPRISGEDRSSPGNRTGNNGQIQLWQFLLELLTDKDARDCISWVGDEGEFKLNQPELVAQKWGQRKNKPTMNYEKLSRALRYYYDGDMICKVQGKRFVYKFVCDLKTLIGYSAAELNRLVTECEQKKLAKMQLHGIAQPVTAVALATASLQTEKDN
The method in brief:
as §1

In the next test the target is T4, ERG (Homo sapiens, UniProt P11308 1-479).
T4 sequence: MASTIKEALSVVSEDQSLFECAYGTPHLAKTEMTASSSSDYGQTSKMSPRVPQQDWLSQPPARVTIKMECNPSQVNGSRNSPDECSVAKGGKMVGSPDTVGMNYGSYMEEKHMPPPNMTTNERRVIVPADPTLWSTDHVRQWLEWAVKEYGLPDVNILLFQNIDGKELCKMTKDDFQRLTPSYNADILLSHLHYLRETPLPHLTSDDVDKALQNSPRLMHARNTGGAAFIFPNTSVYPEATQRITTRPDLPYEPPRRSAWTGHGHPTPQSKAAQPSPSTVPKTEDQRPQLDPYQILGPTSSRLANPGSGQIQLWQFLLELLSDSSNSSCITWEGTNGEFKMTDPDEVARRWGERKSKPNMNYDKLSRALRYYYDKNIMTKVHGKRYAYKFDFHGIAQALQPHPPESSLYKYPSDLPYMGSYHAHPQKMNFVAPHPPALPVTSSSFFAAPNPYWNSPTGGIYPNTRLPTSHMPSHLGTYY
The procedure, abridged:
as §1

In the next test the target is ELF1 (Homo sapiens, UniProt P32519 1-619). The method in brief:
as §1

In another test the target is T5, EHF (Homo sapiens, UniProt Q9NZC4 1-300).
T5 sequence: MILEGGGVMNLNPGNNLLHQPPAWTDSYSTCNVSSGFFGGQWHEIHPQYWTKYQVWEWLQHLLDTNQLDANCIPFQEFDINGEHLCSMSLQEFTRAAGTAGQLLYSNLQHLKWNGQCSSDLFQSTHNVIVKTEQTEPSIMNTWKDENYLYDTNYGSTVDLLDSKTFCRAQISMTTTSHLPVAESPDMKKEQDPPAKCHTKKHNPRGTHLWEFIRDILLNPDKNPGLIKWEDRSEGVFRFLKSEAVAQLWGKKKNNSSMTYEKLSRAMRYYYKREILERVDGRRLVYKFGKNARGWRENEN
The method in brief: as §1

The target in the next test is SPI1 (Homo sapiens, UniProt P17947 1-270). The procedure, abridged:
as §1

The target in a further test is SPIB (Homo sapiens, UniProt Q01892 1-262). The procedure, abridged: as §1
Sequence of SPIB (Q01892 whole entry): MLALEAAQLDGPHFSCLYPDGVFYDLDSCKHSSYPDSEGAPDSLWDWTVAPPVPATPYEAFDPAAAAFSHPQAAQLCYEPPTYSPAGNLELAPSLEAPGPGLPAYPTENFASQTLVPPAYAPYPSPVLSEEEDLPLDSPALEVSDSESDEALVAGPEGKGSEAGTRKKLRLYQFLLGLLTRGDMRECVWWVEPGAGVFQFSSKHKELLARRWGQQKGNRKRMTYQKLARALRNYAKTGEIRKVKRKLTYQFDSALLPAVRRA
A further test addresses T6, ELK3 (Homo sapiens, UniProt P41970 1-407).
T6 sequence: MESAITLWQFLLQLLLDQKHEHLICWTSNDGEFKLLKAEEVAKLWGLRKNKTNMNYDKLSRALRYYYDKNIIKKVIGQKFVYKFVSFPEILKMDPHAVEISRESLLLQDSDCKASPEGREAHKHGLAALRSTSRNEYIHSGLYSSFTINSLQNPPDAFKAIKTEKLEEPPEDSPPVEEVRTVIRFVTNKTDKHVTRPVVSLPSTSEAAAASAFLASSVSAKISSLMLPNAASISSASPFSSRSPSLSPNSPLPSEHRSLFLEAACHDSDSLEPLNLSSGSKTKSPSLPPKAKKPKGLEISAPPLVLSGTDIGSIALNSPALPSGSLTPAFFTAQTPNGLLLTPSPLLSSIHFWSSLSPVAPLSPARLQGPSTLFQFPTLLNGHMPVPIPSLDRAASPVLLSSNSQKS
The procedure, abridged:
as §1

Sequence of ELF1 (P32519 whole entry): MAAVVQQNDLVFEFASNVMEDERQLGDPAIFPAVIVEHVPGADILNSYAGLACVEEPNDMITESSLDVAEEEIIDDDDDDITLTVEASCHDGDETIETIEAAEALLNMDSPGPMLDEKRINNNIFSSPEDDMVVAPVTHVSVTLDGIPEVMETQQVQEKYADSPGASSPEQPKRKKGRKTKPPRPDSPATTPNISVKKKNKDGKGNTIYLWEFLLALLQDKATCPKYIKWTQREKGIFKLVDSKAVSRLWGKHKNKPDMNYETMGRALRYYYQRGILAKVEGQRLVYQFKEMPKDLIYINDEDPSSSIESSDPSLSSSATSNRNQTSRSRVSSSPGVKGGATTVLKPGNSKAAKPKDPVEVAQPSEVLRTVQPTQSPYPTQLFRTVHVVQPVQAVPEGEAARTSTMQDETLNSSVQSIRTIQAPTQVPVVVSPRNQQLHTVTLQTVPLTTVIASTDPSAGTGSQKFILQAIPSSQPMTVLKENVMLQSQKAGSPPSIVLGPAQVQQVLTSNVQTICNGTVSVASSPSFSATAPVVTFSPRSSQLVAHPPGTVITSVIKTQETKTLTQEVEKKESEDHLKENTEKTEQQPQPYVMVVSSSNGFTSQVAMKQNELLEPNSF

As to AGTATT, the binding signal was 1.12 fold enrichment (6-mer frequency, TF over GST control) with FLI1; 1.19 fold enrichment (6-mer frequency, TF over GST control) in the test with ELK1; 1.1 fold enrichment (6-mer frequency, TF over GST control) with GABPA; 1.2 fold enrichment (6-mer frequency, TF over GST control) in the test with ERG; 1.14 fold enrichment (6-mer frequency, TF over GST control) in the test with ELF1; 1.15 fold enrichment (6-mer frequency, TF over GST control) with EHF. The binding signal with SPI1 was 1.1 fold enrichment (6-mer frequency, TF over GST control); in the test with SPIB, 1.17 fold enrichment (6-mer frequency, TF over GST control); with ELK3, 1.14 fold enrichment (6-mer frequency, TF over GST control).
Regarding TCCAAC, the binding signal with FLI1 was 1.22 fold enrichment (6-mer frequency, TF over GST control); with ELK1, 1.24 fold enrichment (6-mer frequency, TF over GST control); with GABPA, 1.22 fold enrichment (6-mer frequency, TF over GST control); with ERG, 1.16 fold enrichment (6-mer frequency, TF over GST control); with ELF1 it was 1.25 fold enrichment (6-mer frequency, TF over GST control); in the test with EHF, 1.23 fold enrichment (6-mer frequency, TF over GST control). The binding signal with SPI1 is 1.18 fold enrichment (6-mer frequency, TF over GST control); with SPIB it was 1.16 fold enrichment (6-mer frequency, TF over GST control); with ELK3, 1.21 fold enrichment (6-mer frequency, TF over GST control).
In the case of TACTGT, the binding signal with FLI1 is 1.15 fold enrichment (6-mer frequency, TF over GST control); in the test with ELK1 it was 1.21 fold enrichment (6-mer frequency, TF over GST control); with GABPA, 1.13 fold enrichment (6-mer frequency, TF over GST control); with ERG, 1.12 fold enrichment (6-mer frequency, TF over GST control); with ELF1, 1.12 fold enrichment (6-mer frequency, TF over GST control); with EHF it was 1.19 fold enrichment (6-mer frequency, TF over GST control). Moreover, the binding signal was 1.11 fold enrichment (6-mer frequency, TF over GST control) with SPI1; 1.12 fold enrichment (6-mer frequency, TF over GST control) in the test with SPIB; 1.11 fold enrichment (6-mer frequency, TF over GST control) in the test with ELK3.
As to CTATTC, the binding signal in the test with FLI1 is 1.33 fold enrichment (6-mer frequency, TF over GST control); with ELK1, 1.34 fold enrichment (6-mer frequency, TF over GST control); in the test with GABPA it was 1.34 fold enrichment (6-mer frequency, TF over GST control); with ERG, 1.35 fold enrichment (6-mer frequency, TF over GST control); in the test with ELF1, 1.42 fold enrichment (6-mer frequency, TF over GST control); with EHF, 1.42 fold enrichment (6-mer frequency, TF over GST control). Besides, the binding signal is 1.29 fold enrichment (6-mer frequency, TF over GST control) in the test with SPI1; 1.23 fold enrichment (6-mer frequency, TF over GST control) in the test with SPIB; 1.13 fold enrichment (6-mer frequency, TF over GST control) with ELK3.
Regarding TTCAGC, the binding signal with FLI1 is 1.27 fold enrichment (6-mer frequency, TF over GST control); with ELK1 it was 1.2 fold enrichment (6-mer frequency, TF over GST control); with GABPA, 1.26 fold enrichment (6-mer frequency, TF over GST control); with ERG it was 1.24 fold enrichment (6-mer frequency, TF over GST control); with ELF1, 1.23 fold enrichment (6-mer frequency, TF over GST control); with EHF, 1.25 fold enrichment (6-mer frequency, TF over GST control). Further, the binding signal is 1.18 fold enrichment (6-mer frequency, TF over GST control) with SPI1; 1.18 fold enrichment (6-mer frequency, TF over GST control) in the test with SPIB; 1.27 fold enrichment (6-mer frequency, TF over GST control) with ELK3.
In the case of CTAGCA, the binding signal is 1.28 fold enrichment (6-mer frequency, TF over GST control) with FLI1; 1.26 fold enrichment (6-mer frequency, TF over GST control) with ELK1; 1.2 fold enrichment (6-mer frequency, TF over GST control) with GABPA; 1.18 fold enrichment (6-mer frequency, TF over GST control) with ERG; 1.26 fold enrichment (6-mer frequency, TF over GST control) with ELF1; 1.23 fold enrichment (6-mer frequency, TF over GST control) with EHF. Further, the binding signal with SPI1 was 1.14 fold enrichment (6-mer frequency, TF over GST control); in the test with SPIB it was 1.24 fold enrichment (6-mer frequency, TF over GST control); with ELK3, 1.33 fold enrichment (6-mer frequency, TF over GST control).
Take CTAATC: the binding signal with FLI1 is 1.32 fold enrichment (6-mer frequency, TF over GST control); in the test with ELK1 it was 1.39 fold enrichment (6-mer frequency, TF over GST control); with GABPA, 1.34 fold enrichment (6-mer frequency, TF over GST control); with ERG, 1.32 fold enrichment (6-mer frequency, TF over GST control); with ELF1, 1.32 fold enrichment (6-mer frequency, TF over GST control); with EHF, 1.35 fold enrichment (6-mer frequency, TF over GST control). In addition, the binding signal in the test with SPI1 is 1.26 fold enrichment (6-mer frequency, TF over GST control); with SPIB, 1.45 fold enrichment (6-mer frequency, TF over GST control); with ELK3 it was 1.44 fold enrichment (6-mer frequency, TF over GST control).
Regarding TTTAAC, the binding signal was 1.18 fold enrichment (6-mer frequency, TF over GST control) in the test with FLI1; 1.16 fold enrichment (6-mer frequency, TF over GST control) with ELK1; 1.08 fold enrichment (6-mer frequency, TF over GST control) with GABPA; 1.13 fold enrichment (6-mer frequency, TF over GST control) with ERG; 1.21 fold enrichment (6-mer frequency, TF over GST control) in the test with ELF1; 1.1 fold enrichment (6-mer frequency, TF over GST control) with EHF. Moreover, the binding signal in the test with SPI1 was 1.19 fold enrichment (6-mer frequency, TF over GST control); in the test with SPIB, 1.14 fold enrichment (6-mer frequency, TF over GST control); with ELK3 it was 1.21 fold enrichment (6-mer frequency, TF over GST control).
